39 compounds from PubChem BioAssay can be followed below.

Calls of active or inactive are those of the source. Rule as the data show it: active = fold change permeability below about 0.7 or above about 1.3; inactive = in between.

The nature of this experiment: modulators of brain endothelial barrier permeability, primary screen, cell-based, FITC-avidin fluorescence, HTS (AID 1963498). Also: test concentration not given here. The conditions noted are these: actives lie on both sides.
`O=C(c1ccoc1)N1CCN(c2cc(-c3ccco3)nc3cc(-c4ccccc4)nn23)CC1`: the fold change permeability was 1.2 (inactive). Consider `CCOC(=O)C1=C(C)NC(C)=C(C(=O)OC)C1c1cccc(Cl)c1Cl` (centres undefined), for which the fold change permeability is 1.2 (inactive). For `NS(=O)(=O)c1cc2c(cc1Cl)NC(C1CC3C=CC1C3)NS2(=O)=O` (centres undefined) the value was 1.3 (active); for `CC(C)C(=O)Nc1ccc([N+](=O)[O-])c(C(F)(F)F)c1`, 1.2 (inactive); for `Oc1cc2c(c(Cl)c1O)CCNCC2c1ccccc1` (centres undefined), 1.6 (active). On to `CN1C2CCC1CC(OC(c1ccccc1)c1ccccc1)C2` (centres undefined), for which the fold change permeability was 1.7 (active). As for `CC(N)=O`, the figure is 0.9 (inactive).

Take `O=c1cc(-c2ccccc2)oc2c(O)c(O)ccc12`: the fold change permeability is 1.5 (active). For `Cc1scc2c1N(C(=O)CN1CCN(C)CC1)c1ccccc1NC2=O` the value was 0.8 (inactive). For `Cc1cc(CN2CCN(c3c(Br)cnc4nc(-c5ccc(N6CCN(C)CC6)cc5)[nH]c34)CC2)no1`, the fold change permeability was 1.4 (active). In the case of `O=C1NC(=O)c2cc(Nc3ccccc3)c(Nc3ccccc3)cc21`, the fold change permeability was 0.9 (inactive). For `CC1=C(C(=O)Nc2ccc3[nH]ncc3c2)C(c2ccc(F)cc2)NC(=O)N1` (centres undefined) the value was 1.2 (inactive); for `CCN1/C(=C/C(C)=O)Sc2ccc(O)cc21`, 1.1 (inactive).

Turning to `OCCN1CCN(CC/C=C2/c3ccccc3Sc3ccc(C(F)(F)F)cc32)CC1`, the fold change permeability is 1.2 (inactive). As for `CSc1ccc2c(c1)N(CCC1CCCCN1C)c1ccccc1S2` (centres undefined), the figure is 1.4 (active); as for `CC(=O)c1ccc2c(c1)N(CCCN(C)C)c1ccccc1S2`, 1.6 (active). Turning to `O=C(O)CCCCC1CCSS1` (centres undefined), the fold change permeability was 0.7 (active).

As for `Cc1cc(C(C)(C)C)c(O)c(C)c1CC1=NCCN1`, the fold change permeability was 0.8 (inactive). `N#C/C(=C1/SC[C@@H](c2ccc(Cl)cc2Cl)S1)n1ccnc1`: the fold change permeability is 1.6 (active). `O=Nc1c(-c2c(O)[nH]c3cc(Br)ccc23)[nH]c2ccccc12`: the fold change permeability is 1.2 (inactive). In the case of `COc1cc2nc(N3CCN(C(=O)c4ccco4)CC3)nc(N)c2cc1OC`, the fold change permeability was 1 (inactive).

As to `Cc1c(OCC(F)(F)F)ccnc1CS(=O)c1nc2ccccc2[nH]1` (centres undefined), the fold change permeability was 1.6 (active). For `O=C1CCc2cc(OCCCCc3nnnn3C3CCCCC3)ccc2N1` the value was 0.9 (inactive); for `CCCn1c(=O)c2[nH]c(-c3ccc(S(=O)(=O)O)cc3)nc2n(CCC)c1=O`, 1.1 (inactive).

On to `CN(C)CCCN1c2ccccc2Sc2ccc(C(F)(F)F)cc21`, for which the fold change permeability was 1.2 (inactive). As for `COc1ccc(CCN(C)CCc2ccc(OC)c(OC)c2)cc1OC`, the figure is 2 (active); as for `COc1cc(/C=C(\C#N)C(=O)Nc2nnc(C(F)(F)F)s2)ccc1OCc1ccc(C(F)(F)F)cc1C(F)(F)F`, 1.5 (active); as for `C[n+]1cccc(C(N)=O)c1`, 0.9 (inactive). Turning to `O=C(O)c1cccnc1Nc1cccc(C(F)(F)F)c1`, the fold change permeability is 0.9 (inactive). Consider `CC(N)(Cc1ccc(O)c(O)c1)C(=O)O` (centres undefined), for which the fold change permeability was 0.9 (inactive). For `O=C(O)CCCCN(CCc1ccccc1OCc1ccc(CCc2ccccc2)cc1)Cc1ccc(C(=O)O)cc1` the value was 1.2 (inactive); for `CCN(CC)CCCCCCCCOC(=O)c1cc(OC)c(OC)c(OC)c1`, 1.1 (inactive); for `NC(N)=NCCC[C@H](NC(=O)[C@@H](N)Cc1ccc(O)cc1)C(=O)O`, 1.2 (inactive). As for `CN(C)C/C=C(/c1ccc(Br)cc1)c1cccnc1`, the figure is 1.7 (active); as for `CN(C)CCCNC(=O)c1ccc(-c2cc(O)c3ncccc3c2)cc1`, 0.8 (inactive). As for `O=C(CCc1ccc(O)cc1)c1c(O)cc(O)cc1O`, the figure is 1 (inactive); as for `COc1cc(-c2cc(-c3ccc(N4CCNCC4)cc3)cnc2C)cc(OC)c1OC`, 1.2 (inactive). For the compound `N[C@@H](Cc1ccc(O)c(O)c1)C(=O)O`, the fold change permeability is 0.8 (inactive).

For `CN(C)CCCN1c2ccccc2Sc2ccc(Cl)cc21`, the fold change permeability is 1.1 (inactive).
